This is a sample that favours compounds with a hit; in the whole collection about 3.3% have one here.
AmpC detergent: qHTS Inhibitors of AmpC Beta-Lactamase (assay with detergent); AmpC hydrolysis of nitrocefin, absorbance 480 nm, 0.01% Triton; Potency, µM (highest dose often 114 µM), without a hit: at the highest dose activity change, negative = inhibition, actives largely listed as inhibitors; 370,000 compounds, 0.041% hits; AID 485294, 2010;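 note: 0% = no-compound wells and -100% = no-enzyme wells; nearly all actives have a fitted effect of over 25% in size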
Target sequence (P00811 whole entry, looked up): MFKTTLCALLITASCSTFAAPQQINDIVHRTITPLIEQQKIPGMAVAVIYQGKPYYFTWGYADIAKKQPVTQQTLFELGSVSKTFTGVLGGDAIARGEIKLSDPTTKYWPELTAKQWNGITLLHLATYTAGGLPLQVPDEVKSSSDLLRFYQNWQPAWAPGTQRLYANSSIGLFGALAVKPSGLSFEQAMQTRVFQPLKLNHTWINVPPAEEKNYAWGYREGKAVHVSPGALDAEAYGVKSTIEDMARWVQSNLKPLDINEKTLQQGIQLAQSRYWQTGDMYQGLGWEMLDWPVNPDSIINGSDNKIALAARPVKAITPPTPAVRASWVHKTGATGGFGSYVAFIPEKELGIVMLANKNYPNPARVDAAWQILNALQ
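20 mM phosphate pH 7.0 + 0.01% (detergent screen) or 0.0001% Triton X-100; 5.3 nM AmpC reagent; cpd preinc 15 min RT; nitrocefin (800 uM stock) to start; A480 q20 s × 4 min; Activity was normalised to no-enzyme and no-compound control wells.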
AmpC no deterg: qHTS Inhibitors of AmpC Beta-Lactamase (assay without detergent); P00811; AmpC nitrocefin hydrolysis, absorbance 480 nm, 0.0001% Triton; Potency, µM (titrated, usually from 57.1 µM), without a hit: at the highest dose activity change, negative = inhibition, hits mostly inhibitors; 330,000 compounds, 0.52% hits;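 note: plate controls were no compound for no effect and no enzyme for full effect; nearly all actives have a fitted effect of over 20% in size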
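20 mM phosphate pH 7.0 + 0.01% (detergent screen) or 0.0001% Triton X-100; 5.3 nM AmpC reagent; cpd preinc 15 min RT; nitrocefin (800 uM stock) to start; A480 q20 s × 4 min; Activity was normalised to no-enzyme and no-compound control wells.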
Sm TGR inh: qHTS Assay for the Inhibitors of Schistosoma Mansoni Peroxiredoxins. Schistosoma mansoni thioredoxin glutathione reductase (TGR), Q962Y6. purified TGR, DTNB reduction, TNB absorbance 405 nm. Potency, µM (series often up to 114 µM), for the others: top-dose activity change, negative = inhibition, most hits filed as inhibitors. 360,000 compounds, 3% hits. AID 485364, 2010; note: nearly all actives have a fitted effect of over 60% in size
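Kinetic colorimetric format: TGR-catalysed, NADPH-driven DTNB reduction monitored via TNB absorbance. Enzyme dispensed at 20 nM; compound exposure 15 min at room temperature before reaction start.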
Numbers without * were called inactive; ? = inconclusive; / = no result given. Calls come from the whole dose curve; as a rule, active = well fitted curve in the direction sought with a large enough effect; inconclusive = small, poorly fitted or top-dose-only effect, or another doubt; inactive = no such curve, though single readings can be large; an effect the other way counts as inactive or inconclusive. Unless noted, % is set by controls: 0 for no effect and ±100 for the full control effect; potency is the fitted concentration of half-maximal effect.

SMILES	AmpC detergent	AmpC no deterg	Sm TGR inh
c1ccc(C[n+]2c(-c3ccccc3)csc2Nc2ccccc2)cc1	?	-22%	-1%
O=[N+]([O-])c1cc(Cl)c(Cl)cc1Cl	1%	-16%	0%
CCOC(=O)c1ccc(N2C(=O)c3n[nH]c(C)c3C2c2ccc(OC)c(OC)c2)cc1 (stereo not drawn)	0%	110%	?
Cc1cccc(Cn2c(N(C)CCO)nc3c2c(=O)[nH]c(=O)n3C)c1	?	11µM*	6%
CC(C)(C)NC(=O)/C(=C/c1ccco1)c1ccccc1	-1%	-12%	?
O=C(/C=C/c1ccco1)NC(=S)Nc1ccc(N2CCOCC2)c(Cl)c1	?	8%	40µM*
Cc1ccc(C)c(N2CCN(S(=O)(=O)c3cc(C(=O)Nc4ccc(Oc5ccccc5)cc4)ccc3F)CC2)c1	4%	/	1%
CCOc1cc(CNc2ccccc2SC)ccc1O	-3%	-58%	8.9µM*
CCOC(=O)c1ccc(NC(=O)Cn2nc(C)c3ccccc3c2=O)cc1	?	-9%	0%
COc1ccc(NC(=O)Nc2cccc(OCc3cc(=O)n4cccc(C)c4n3)c2)c(OC)c1	-6%	/	1%
CCOc1ccc(CNC(=O)c2cnc(SC)nc2CC)cc1	2%	/	1%
COc1cc(C2Nc3cccc4cccc(c34)N2)ccc1O	?	-43%	4µM*
O=C(O)CCc1ccc(-c2cccs2)n1CCc1ccccc1	-5%	-45%	10µM*
Nc1c(C(=O)c2ccccc2)sc2nsc(SCCN3CCCC3)c12	-3%	47%	40µM*
COc1ccc(N2C(=O)CS(=O)(=O)C23C(=O)N(Cc2ccc(F)cc2)c2ccc(C)cc23)cc1 (stereo not drawn)	22%	/	8%
Cc1cccn2c(=O)cc(CSc3nnc(NC(=O)COc4ccc(F)cc4)s3)nc12	6%	/	4%
O=C(NCSc1ccncn1)c1ccccc1	-9%	-6%	28µM*
COc1cccc(C2=C(C(C)=O)Sc3nncn3N2C(C)=O)c1	1%	/	?
Clc1ccccc1Cn1c(/C=C/c2ccco2)nc2ccccc21	?	-14%	32µM*
Cc1ccc(OC(C)C(=O)Nc2nonc2-c2ccc(Br)cc2)cc1C (stereo not drawn)	23%	/	0%
COc1cccc(C(=O)Nc2nnc(S(=O)(=O)N3CCCc4ccccc43)s2)c1	17%	/	7%
CC(=O)Nc1ccc(S(=O)(=O)NCc2ccc(C)n2C)cc1	3%	-1%	14µM*
COc1ccc(/C=C/c2nc(C#N)c(N3CCC(C(N)=O)CC3)o2)cc1OC	16%	/	1%
COc1ccc(CNC(=O)COC(=O)c2cc(-c3ccco3)nc3ccccc23)cc1	-5%	10µM*	11µM*
Cc1cc(C)c(S(=O)(=O)NCc2csc(-c3ccccc3)n2)c(C)c1	17%	/	4%
SMILES	AmpC detergent	AmpC no deterg	Sm TGR inh
CC(C)CCn1nnnc1C(c1ccc(N(C)C)cc1)N1CCN(C(=O)c2ccco2)CC1 (stereo not drawn)	?	115%	45µM*
O=C(OCC(=O)N1CCN(C(=O)c2ccco2)CC1)c1cc(-c2ccco2)nc2ccccc12	?	20%	5µM*
CC(C)N1C(=O)CC2(CC[N+](C)(CCOC(=O)C(c3ccccc3)c3ccccc3)CC2)C1=O (stereo not drawn)	-4%	-17%	50µM*
Fc1cccc(Cl)c1CNCCSc1nnnn1-c1ccccc1	21%	/	1%
Cc1cc2cc(CNC(=O)CCC(=O)O)ccc2[nH]1	?	-3%	0%
Fc1ccc(C(NCCc2ccc(Cl)cc2)c2nnc(-c3ccccc3Cl)o2)cc1 (stereo not drawn)	17%	/	-2%
O=C(O)C1=C[C@H](c2ccc(C(F)(F)F)cc2)C[C@H](OCc2ccc(CO)cc2)O1	1%	-16%	50µM*
COc1ccccc1NC(=O)CC(c1ccc(F)cc1)c1ccco1 (stereo not drawn)	11%	-37%	?
CCOc1ccc(CC(=O)Nc2c(C(=O)Nc3ccc(OC)cc3OC)oc3ccccc23)cc1	8%	/	1%
Cc1nc2c(C(=O)NCc3ccccc3Cl)cnn2c(C)c1Cc1ccccc1	5%	/	0%
COc1ccc(CNc2ncnc3c2c(-c2ccccc2)cn3-c2ccccc2)cc1	7%	/	17%
O=C1C(Cl)=C(N2CCOCC2)C(=O)N1c1cccc(Cl)c1	-2%	-12%	?
CCCn1c(C)cc(/C=C(\C#N)C(=O)OCC(=O)Nc2ccc(OC)c(Cl)c2)c1C	-5%	-42%	3%
COc1ccc(C)cc1Nc1cc(C)nc(C)n1	18%	/	-2%
Cc1cccc(Nc2ncnc3c2cnn3C)c1C	-4%	/	0%
CCCNC(=O)c1c(N)n(Cc2ccco2)c2nc3ccccc3nc12	4%	98%	-7%
